From paper PMC12670160, “A drug-repurposing screen of FDA- and EMA-approved drugs identifies two NF-κB inhibitors active against eumycetoma” (Journal of Antimicrobial Chemotherapy, 2025)
Where a name gives a salt, the structure may show the parent alone. Read-outs that look alike come from different tables or passages of the source. Among all 5,300 compounds or so, about 130 (2.5%) showed an effect of 50% or more. The list comes from a sample in which strong results are over-represented; it also holds similar structures and randomly drawn compounds.

System: M. mycetomatis strain mm55
Conditions: 96 h, 2 µM

Compound	% viability (m. mycetomatis hyphae) [%]	% viability (primary screen, metabolic activity vs growth control, inhibitor) [%]
COC(=O)C1=C(C)NC(C)=C(C(=O)OCCCN2CCC(c3ccccc3)(c3ccccc3)CC2)[C@@H]1c1cccc([N+](=O)[O-])c1 [ONC0000198, dexniguldipine]	76.6	–
OC1(c2ccc(Cl)cc2)c2ccccc2C2=NCCN21 (stereo not shown) [ONC0005297, mazindol]	110.5	–
CN(C(=O)/C=C/c1ccoc1)[C@@H]1CC[C@@]2(O)[C@H]3Cc4ccc(O)c5c4[C@@]2(CCN3CC2CC2)[C@H]1O5 [ONC0001145, nalfurafine hydrochloride]	84.21	–
C=C(C)[C@@H]1[C@H]2OC(=O)[C@H]1[C@]1(O)C[C@H]3O[C@]34C(=O)O[C@H]2[C@]14C [ONC0004797, picrotoxinin]	48.22	–
COc1cc2cc(c1Cl)N(C)C(=O)C[C@H](OC(=O)C(C)C)[C@]1(C)O[C@H]1[C@H](C)[C@@H]1C[C@@](O)(NC(=O)O1)[C@H](OC)/C=C/C=C(\C)C2 [ONC0000769, ansamitocin p3]	44.45	–
C[C@]12CC[C@H](O)C[C@@H]1CC[C@@H]1[C@H]2CC[C@]2(C)C(=O)CC[C@@H]12 [ONC0005247, epiandrosterone 3androsterone]	106.6	–
CC(C)(O)[C@H]1[C@@H]2OC(=O)[C@@H]1[C@]1(O)C[C@H]3O[C@]34C(=O)O[C@H]2[C@]14C [ONC0002779, picrotin]	109.3	–
NC(=S)N/N=C/c1coc2ccccc2c1=O [ONC0001578, fpa124]	55.38	–
Ic1cncc(OC[C@@H]2CCN2)c1 [ONC0001838, 5iodoa85380]	120.9	–
COc1ccc(C(=O)c2c(C)n(CCN3CCOCC3)c3cc(I)ccc23)cc1 [ONC0003455, am630 iodopravadoline]	49.32	–
Cc1[nH]c2ccc(O)cc2c1CCN [ONC0000021, 2methyl5hydroxytryptamine]	80.31	–
OCC(O)[C@H]1O[C@@H]2O[C@H](C(Cl)(Cl)Cl)O[C@@H]2[C@H]1O (stereo partly shown) [ONC0004285, chloralose]	88.6	–
O=C1C=C2C=C[C@@H]3C[C@@]2(O1)[C@H]1CCCCN31 [ONC0004197, securinine]	79.41	–
COC(=O)CC[C@@H]1N=C(c2ccccn2)c2cc(Br)ccc2-n2c(C)cnc21 [ONC0001123, remimazolam benzenesulfonate]	82.85	–
Oc1ccc2c3c1O[C@H]1c4oc5ccccc5c4C[C@@]4(O)[C@@H](C2)N(CC2CC2)CC[C@]314 [ONC0001439, naltriben]	49.95	–
O=C1NC(=S)NC(=O)C1C(=O)Nc1ccccc1 [ONC0002959, merbarone]	104.2	–
CC(=O)[C@H]1CC[C@H]2[C@@H]3CC[C@@H]4C[C@H](O)CC[C@]4(C)[C@H]3CC[C@]12C [ONC0001671, allopregnanolone]	102.1	–
COc1ccc(C(=O)c2c(C)n(CCN3CCOCC3)c3ccccc23)cc1 [ONC0001936, pravadoline]	72.97	–
Oc1ccc2c3c1O[C@H]1[C@@H](O)CC[C@@]4(O)[C@@H](C2)N(CC2CCC2)CC[C@]314 [ONC0002017, nalbuphinehcl]	86.82	–
Oc1ccc2c3c1O[C@H]1c4[nH]c5ccccc5c4C[C@@]4(O)[C@@H](C2)N(CC2CC2)CC[C@]314 [ONC0001519, naltrindole]	93.26	–

Compound	% viability (m. mycetomatis hyphae) [%]	% viability (primary screen, metabolic activity vs growth control, inhibitor) [%]
CC(C)CC(N)C1(c2ccc(Cl)cc2)CCC1 (stereo not shown) [ONC0002665, bts54505]	62.54	–
c1ccc(CC(c2ccccc2)N2CCCCC2)cc1 (stereo not shown) [ONC0000060, 112diphenylethylpiperidine]	45.07	–
CC(=O)NCCCOc1ccc(C(=O)N2CCC(N3C(=O)CCc4ccccc43)CC2)cc1 [ONC0002419, fuscoside]	92.96	–
COC(=O)/C=C/C(=O)N[C@@H]1CC[C@@]2(O)[C@H]3Cc4ccc(O)c5c4[C@@]2(CCN3CC2CC2)[C@H]1O5 [ONC0001459, betafunaltrexamine]	48.02	–
Clc1ccc(CO/N=C(\Cn2ccnc2)c2ccc(Cl)cc2Cl)c(Cl)c1 [Oxiconazole nitrate]	0.8852	–
OCC(Br)(Br)Br [ONC0003374, 222tribromoethanol]	70.94	–
COc1ccsc1CNCC[C@@]1(c2ccccn2)CCOC2(CCCC2)C1 [ONC0001391, oliceridine hydrochloride]	102.3	–
O=C(O)Cc1cccnc1C(=O)O [ONC0001551, homoquinolinicacid]	85.08	–
O=C(Nc1ccccc1F)N[C@H]1N=C(c2ccccc2)c2ccccc2NC1=O [ONC0000966, rsv604]	70.36	–
C=CCN1CC[C@@]2(C)c3cc(O)ccc3C[C@H]1[C@H]2C [ONC0000854, skf10047]	56.88	–
C[C@@H](N)C(=O)N[C@@H](CO)C(=O)N[C@H](C(=O)N[C@H](C(=O)N[C@H](C(=O)N[C@@H](CC(N)=O)C(=O)N[C@@H](Cc1ccc(O)cc1)C(=O)N[C@H](C(N)=O)[C@@H](C)O)[C@@H](C)O)[C@@H](C)O)[C@@H](C)O [ONC0001968, dapta]	–	96.08
Cc1ccc2c(c1)[C@]13CCCC[C@@H]1[C@H](C2)N(C)CC3 [ONC0001964, dimemorfan]	96.79	–
CC(=O)O[C@H]1CC[C@@]2(C)C(=CCC3C2CC[C@]2(C)C(=O)CCC32)C1 (stereo partly shown) [ONC0003269, prasterone acetate]	44.2	–
CN(C)CCNc1nc2cc(O)ccc2c2c1C(=O)c1ccccc1-2 [ONC0002255, tas103 dihydrochloride]	114.4	–
CC(=O)O[C@H]1CC[C@@]2(C)C(=CC(=O)[C@@H]3[C@@H]2CC[C@]2(C)C(=O)CC[C@@H]32)C1 [ONC0002730, 7oxodehydroepiandrosterone acetate]	95.04	–
Oc1ccc2c3c1O[C@H]1c4[nH]c5c(c4C[C@@]4(O)[C@@H](C2)N(CC2CC2)CC[C@]314)C[C@@]1(O)[C@H]2Cc3ccc(O)c4c3[C@@]1(CCN2CC1CC1)[C@H]5O4 [ONC0002653, norbinaltorphiminedihydrochloride]	66	–
Cc1ccccc1-n1c(CF)nc2ccc(N)cc2c1=O [ONC0003405, afloqualone]	71.52	–
Cc1cccc(C)c1N=C1NCCCS1 [ONC0000628, xylazine]	103.4	–
Cc1ncc(OC[C@@]2(c3cccc(F)c3)C[C@H]2C(=O)Nc2ccc(F)cn2)c(C)n1 [ONC0001232, lemborexant]	126.3	–
O=C(C[S+]([O-])C(c1ccccc1)c1ccccc1)NO (stereo not shown) [ONC0001184, adrafinil]	106.5	–
